This is an account of results in ChEMBL document CHEMBL2218924, “A broad activity screen in support of a chemogenomic map for kinase signalling research and drug discovery” (Biochem J, 2013).

SMILES strings stand for the structures.

Test [1] concerns the target T1, Serine/threonine-protein kinase TBK1 (Homo sapiens) (UniProt Q9UHD2).
T1 sequence (whole entry): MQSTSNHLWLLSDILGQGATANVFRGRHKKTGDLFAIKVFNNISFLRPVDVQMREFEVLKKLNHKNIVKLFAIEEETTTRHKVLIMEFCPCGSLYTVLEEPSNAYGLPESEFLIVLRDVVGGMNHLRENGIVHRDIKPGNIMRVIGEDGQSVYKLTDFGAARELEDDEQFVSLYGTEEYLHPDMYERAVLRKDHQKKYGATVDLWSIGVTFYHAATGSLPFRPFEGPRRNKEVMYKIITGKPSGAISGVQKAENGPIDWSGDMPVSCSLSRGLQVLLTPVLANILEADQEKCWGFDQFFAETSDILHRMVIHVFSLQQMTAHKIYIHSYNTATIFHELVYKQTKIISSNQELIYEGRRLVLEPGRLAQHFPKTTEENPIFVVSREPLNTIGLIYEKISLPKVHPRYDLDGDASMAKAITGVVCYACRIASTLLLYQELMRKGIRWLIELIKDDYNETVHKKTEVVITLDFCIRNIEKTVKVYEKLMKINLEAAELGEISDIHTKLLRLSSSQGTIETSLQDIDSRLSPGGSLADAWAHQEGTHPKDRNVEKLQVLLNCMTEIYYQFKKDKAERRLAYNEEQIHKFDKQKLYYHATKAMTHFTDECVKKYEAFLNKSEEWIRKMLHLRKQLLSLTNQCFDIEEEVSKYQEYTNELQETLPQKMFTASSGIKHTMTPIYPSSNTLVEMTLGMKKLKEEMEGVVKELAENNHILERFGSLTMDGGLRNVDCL
The following applies: at 10 µM.

Test [2] has as its target T2, TGF-beta receptor type-1 (Homo sapiens) (UniProt P36897).
T2 sequence (whole entry): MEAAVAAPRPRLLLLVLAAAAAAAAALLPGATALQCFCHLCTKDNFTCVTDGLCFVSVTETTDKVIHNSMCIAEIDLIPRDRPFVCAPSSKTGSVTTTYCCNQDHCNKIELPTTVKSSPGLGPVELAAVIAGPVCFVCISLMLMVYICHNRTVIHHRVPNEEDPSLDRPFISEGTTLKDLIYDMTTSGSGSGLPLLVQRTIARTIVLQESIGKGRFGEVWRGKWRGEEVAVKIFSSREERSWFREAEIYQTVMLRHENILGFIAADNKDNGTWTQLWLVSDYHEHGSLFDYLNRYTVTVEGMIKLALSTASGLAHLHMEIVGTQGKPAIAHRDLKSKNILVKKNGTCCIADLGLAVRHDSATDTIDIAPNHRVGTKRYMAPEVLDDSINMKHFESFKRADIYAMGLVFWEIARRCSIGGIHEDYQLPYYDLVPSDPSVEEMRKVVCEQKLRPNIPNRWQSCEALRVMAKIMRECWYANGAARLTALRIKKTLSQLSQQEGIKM
The settings on record: at 1 µM.

Test [3] deals with T2, TGF-beta receptor type-1 (Homo sapiens). The following applies: at 10 µM.
Test [4] addresses Insulin-like growth factor 1 receptor (Homo sapiens) (UniProt P08069). The settings on record: at 1 µM.
The target is the same in test [5]. The following applies: at 10 µM.
Test [6] deals with T3, Inhibitor of nuclear factor kappa-B kinase subunit alpha (Homo sapiens) (UniProt O15111).
T3 sequence (whole entry): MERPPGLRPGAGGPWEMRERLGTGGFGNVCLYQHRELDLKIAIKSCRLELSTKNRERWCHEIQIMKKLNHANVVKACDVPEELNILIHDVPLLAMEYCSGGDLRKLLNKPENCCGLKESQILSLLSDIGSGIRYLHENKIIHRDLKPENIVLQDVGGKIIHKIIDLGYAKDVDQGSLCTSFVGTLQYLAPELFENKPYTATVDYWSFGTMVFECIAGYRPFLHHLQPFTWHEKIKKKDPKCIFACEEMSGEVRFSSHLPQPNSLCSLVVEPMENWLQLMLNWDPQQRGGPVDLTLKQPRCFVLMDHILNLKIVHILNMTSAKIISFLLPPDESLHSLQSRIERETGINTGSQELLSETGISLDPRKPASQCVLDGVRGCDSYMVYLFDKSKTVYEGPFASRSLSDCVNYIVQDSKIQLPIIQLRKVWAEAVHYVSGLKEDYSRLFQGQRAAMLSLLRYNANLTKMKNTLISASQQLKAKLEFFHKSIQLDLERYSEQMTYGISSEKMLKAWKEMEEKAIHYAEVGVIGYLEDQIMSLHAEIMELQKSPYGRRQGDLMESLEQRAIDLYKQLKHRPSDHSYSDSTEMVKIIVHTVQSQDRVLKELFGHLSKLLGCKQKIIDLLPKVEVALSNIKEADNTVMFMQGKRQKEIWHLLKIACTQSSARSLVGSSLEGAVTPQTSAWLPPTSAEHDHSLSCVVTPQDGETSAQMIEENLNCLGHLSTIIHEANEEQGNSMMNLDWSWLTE
The settings on record: at 1 µM.

Test [7] addresses T3, Inhibitor of nuclear factor kappa-B kinase subunit alpha (Homo sapiens). The following applies: at 10 µM.
For test [8], the target named is T4, Inhibitor of nuclear factor kappa-B kinase subunit beta (Homo sapiens) (UniProt O14920).
T4 sequence (whole entry): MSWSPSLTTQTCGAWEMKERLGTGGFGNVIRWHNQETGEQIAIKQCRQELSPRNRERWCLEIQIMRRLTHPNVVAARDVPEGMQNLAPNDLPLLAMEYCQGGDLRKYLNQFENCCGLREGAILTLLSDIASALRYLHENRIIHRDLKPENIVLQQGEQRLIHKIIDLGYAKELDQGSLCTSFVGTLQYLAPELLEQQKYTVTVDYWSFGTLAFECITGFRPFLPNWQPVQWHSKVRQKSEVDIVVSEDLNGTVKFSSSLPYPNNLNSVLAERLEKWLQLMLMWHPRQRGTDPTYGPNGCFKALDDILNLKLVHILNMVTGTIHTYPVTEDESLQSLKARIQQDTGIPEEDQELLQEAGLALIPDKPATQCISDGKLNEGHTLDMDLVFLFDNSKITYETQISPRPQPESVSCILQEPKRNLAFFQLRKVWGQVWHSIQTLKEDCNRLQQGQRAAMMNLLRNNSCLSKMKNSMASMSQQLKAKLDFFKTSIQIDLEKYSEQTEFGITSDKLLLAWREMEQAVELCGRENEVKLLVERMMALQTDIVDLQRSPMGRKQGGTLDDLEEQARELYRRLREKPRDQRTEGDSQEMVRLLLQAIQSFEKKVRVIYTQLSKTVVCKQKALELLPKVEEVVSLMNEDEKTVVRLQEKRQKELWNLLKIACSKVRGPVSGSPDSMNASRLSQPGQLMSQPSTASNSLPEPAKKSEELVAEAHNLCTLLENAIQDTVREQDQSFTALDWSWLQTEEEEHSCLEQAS
The following applies: at 1 µM.

Test [9] addresses T4, Inhibitor of nuclear factor kappa-B kinase subunit beta (Homo sapiens). The settings on record: at 10 µM.
Test [10] addresses Insulin receptor (Homo sapiens) (UniProt P06213). The settings on record: at 1 µM.

Insulin receptor (Homo sapiens), sequence (P06213 28-758 limits assumed): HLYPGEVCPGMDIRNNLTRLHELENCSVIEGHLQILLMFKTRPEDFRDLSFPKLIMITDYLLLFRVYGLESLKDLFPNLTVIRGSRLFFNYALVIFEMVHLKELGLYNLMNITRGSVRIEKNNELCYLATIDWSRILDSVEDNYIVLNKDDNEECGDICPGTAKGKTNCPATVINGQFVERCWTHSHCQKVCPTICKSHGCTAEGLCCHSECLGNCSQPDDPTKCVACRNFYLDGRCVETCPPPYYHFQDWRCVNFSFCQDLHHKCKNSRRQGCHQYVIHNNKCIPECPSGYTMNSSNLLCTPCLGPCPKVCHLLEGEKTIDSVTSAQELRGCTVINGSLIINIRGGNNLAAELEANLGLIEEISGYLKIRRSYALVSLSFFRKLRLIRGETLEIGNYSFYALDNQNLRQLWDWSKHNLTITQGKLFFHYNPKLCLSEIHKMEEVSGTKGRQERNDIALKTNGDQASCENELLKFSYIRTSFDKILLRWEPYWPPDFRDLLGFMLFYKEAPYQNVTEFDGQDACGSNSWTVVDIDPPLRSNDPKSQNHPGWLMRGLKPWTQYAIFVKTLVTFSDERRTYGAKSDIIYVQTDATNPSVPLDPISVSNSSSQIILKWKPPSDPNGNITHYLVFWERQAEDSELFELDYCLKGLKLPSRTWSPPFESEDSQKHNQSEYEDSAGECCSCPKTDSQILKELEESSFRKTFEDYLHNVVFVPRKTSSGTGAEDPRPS
Insulin receptor (Homo sapiens), sequence (P06213 763-1382 limits assumed): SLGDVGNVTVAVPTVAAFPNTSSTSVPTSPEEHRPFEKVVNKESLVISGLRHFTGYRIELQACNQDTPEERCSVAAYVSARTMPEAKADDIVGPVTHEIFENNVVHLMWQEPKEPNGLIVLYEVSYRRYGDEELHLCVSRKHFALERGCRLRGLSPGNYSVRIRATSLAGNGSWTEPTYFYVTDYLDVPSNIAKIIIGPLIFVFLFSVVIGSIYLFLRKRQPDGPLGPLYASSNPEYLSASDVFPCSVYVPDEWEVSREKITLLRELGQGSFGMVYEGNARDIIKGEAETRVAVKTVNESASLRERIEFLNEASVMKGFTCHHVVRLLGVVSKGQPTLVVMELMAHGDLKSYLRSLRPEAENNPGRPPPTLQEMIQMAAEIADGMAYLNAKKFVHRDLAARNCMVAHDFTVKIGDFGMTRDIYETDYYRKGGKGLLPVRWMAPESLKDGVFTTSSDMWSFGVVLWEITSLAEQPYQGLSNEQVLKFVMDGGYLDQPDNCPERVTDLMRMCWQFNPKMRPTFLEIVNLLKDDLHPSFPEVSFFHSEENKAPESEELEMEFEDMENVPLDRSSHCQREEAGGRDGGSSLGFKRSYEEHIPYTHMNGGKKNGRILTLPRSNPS
Insulin-like growth factor 1 receptor (Homo sapiens), sequence (P08069 31-736 limits assumed): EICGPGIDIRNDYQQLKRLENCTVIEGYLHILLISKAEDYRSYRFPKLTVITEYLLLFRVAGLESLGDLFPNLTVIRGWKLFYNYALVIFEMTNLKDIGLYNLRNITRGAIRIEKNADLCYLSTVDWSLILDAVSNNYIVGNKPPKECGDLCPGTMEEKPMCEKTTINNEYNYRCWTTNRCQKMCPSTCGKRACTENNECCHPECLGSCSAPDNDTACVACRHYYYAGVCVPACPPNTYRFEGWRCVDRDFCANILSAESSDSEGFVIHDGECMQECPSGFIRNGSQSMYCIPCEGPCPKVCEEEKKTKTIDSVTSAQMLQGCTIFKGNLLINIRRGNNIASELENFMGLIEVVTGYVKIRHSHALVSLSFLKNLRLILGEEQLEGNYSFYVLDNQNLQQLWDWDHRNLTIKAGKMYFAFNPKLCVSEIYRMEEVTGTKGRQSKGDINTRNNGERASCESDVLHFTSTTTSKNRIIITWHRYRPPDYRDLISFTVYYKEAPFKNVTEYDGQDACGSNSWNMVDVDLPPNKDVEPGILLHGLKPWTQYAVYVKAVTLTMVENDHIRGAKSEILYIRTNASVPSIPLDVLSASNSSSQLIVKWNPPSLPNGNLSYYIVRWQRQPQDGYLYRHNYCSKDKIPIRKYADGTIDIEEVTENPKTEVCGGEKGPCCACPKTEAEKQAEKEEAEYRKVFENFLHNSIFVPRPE
Insulin-like growth factor 1 receptor (Homo sapiens), sequence (P08069 741-1367 limits assumed): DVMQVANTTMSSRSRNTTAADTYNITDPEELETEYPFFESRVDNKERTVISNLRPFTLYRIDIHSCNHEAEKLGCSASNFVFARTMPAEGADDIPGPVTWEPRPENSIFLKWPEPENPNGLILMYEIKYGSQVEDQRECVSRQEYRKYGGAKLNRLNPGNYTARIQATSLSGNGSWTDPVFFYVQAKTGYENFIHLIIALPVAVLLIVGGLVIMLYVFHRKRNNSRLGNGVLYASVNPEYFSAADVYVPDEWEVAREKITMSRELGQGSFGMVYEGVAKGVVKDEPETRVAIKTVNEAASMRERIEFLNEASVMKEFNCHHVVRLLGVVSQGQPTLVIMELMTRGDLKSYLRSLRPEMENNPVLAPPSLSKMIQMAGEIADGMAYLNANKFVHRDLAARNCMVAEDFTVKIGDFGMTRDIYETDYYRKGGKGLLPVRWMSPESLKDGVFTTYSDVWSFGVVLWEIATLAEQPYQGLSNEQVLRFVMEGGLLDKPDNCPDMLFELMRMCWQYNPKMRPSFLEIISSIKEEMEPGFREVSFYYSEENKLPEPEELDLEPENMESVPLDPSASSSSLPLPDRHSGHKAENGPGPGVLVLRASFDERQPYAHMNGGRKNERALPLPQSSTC

On to `CN(C)c1ccc(/C=C2\C(=O)Nc3ccccc32)cc1`, for which the residual activity (usually the signal under treatment as a percentage of the control signal) in test [1] amounted to 45%; in [2], 93%; in test [3], 98%; in [4], 105%; in [5], 103%; in test [6] it was 102%. For the same compound, the residual activity in [7] was 120%; in test [8], 112%; in [9], 93%; in test [10] it was 99%.
On to `c1ccc2c(-c3ccncc3)c[nH]c2c1`, for which the residual activity amounted to 51% in test [1]; 87% in test [2]; 88% in test [3]; 88% in test [4]; 79% in test [5]; 97% in test [6]. Moreover, the residual activity in test [7] was 69%; in test [8], 105%; in test [9], 73%; in test [10] it was 110%.
For `O=C(Nc1cccc(Nc2nccc(Nc3cccc(C(F)(F)F)c3)n2)c1)C1CC1`, the residual activity in [1] was 32%; in test [2] it was 105%; in [3], 72%; in [4] it was 90%; in test [5], 96%; in [6] it was 113%. Moreover, the residual activity in [7] worked out at 88%; in [8], 74%; in test [9], 52%; in [10], 22%.
Regarding `CCC(=O)Nc1ccc2ncnc(Nc3cccc(Br)c3)c2c1`, the residual activity in test [1] was 68%; in [2], 75%; in [3], 94%; in test [4], 97%; in [5], 102%; in test [6], 121%. The residual activity came to 125% in [7], 112% in [8], 97% in test [9] and 110% in test [10].
Consider `O=C1NC(=O)/C(=C/c2ccc3c(c2)OC(F)(F)O3)S1`, for which the residual activity was 67% in test [1]; 95% in [2]; 89% in test [3]; 113% in test [4]; 102% in [5]; 112% in test [6]. In addition, the residual activity in [7] came out at 107%; in test [8], 111%; in test [9] it was 92%; in test [10], 111%.
Take `CC(C)n1cnc2c(NCc3ccccc3)nc(NCCCO)nc21`: the residual activity in [1] amounted to 66%; in test [2] it was 93%; in test [3], 81%; in [4], 90%; in test [5] it was 87%; in test [6], 116%. For the same compound, the residual activity came out at 104% in test [7], 110% in [8], 94% in [9] and 91% in [10].
Consider `Nc1n[nH]c2nnc(-c3c(-c4ccccc4)nn4ccccc34)cc12`, for which the residual activity was 67% in [1]; 88% in test [2]; 83% in test [3]; 82% in test [4]; 76% in test [5]; 115% in [6]. Moreover, the residual activity in [7] was determined as 107%; in [8], 102%; in test [9], 102%; in test [10], 70%.
In the case of `Cc1cccc(-c2[nH]c(C(C)(C)C)nc2-c2ccc3c(c2)OCO3)n1`, the residual activity in test [1] came out at 72%; in [2], 10%; in [3] it was 0%; in [4] it was 106%; in test [5], 96%.
Consider `O=c1cc(-c2cccc3c2Sc2ccccc2S3)oc(N2CCOCC2)c1`, for which the residual activity in [1] is 80%; in test [2], 114%; in test [3] it was 88%; in [4], 105%; in [5], 101%; in test [6] it was 98%. For the same compound, the residual activity turned out to be 93% in test [7], 106% in [8], 103% in test [9] and 105% in test [10].
Take `Oc1n[nH]c2nnc(-c3c(-c4ccccc4)nn4ccccc34)cc12`: the residual activity in test [1] turned out to be 60%; in test [2], 84%; in test [3], 74%; in test [4], 84%; in test [5], 91%; in test [6], 102%. The residual activity in test [7] was determined as 92%; in [8], 97%; in [9], 93%; in test [10], 47%.
Consider `Oc1c2ccccc2c2c3c(cccc13)N=N2`, for which the residual activity in test [1] turned out to be 11%; in test [2], 88%; in [3], 74%; in test [4], 92%; in [5], 49%; in test [6], 57%. In addition, the residual activity in test [7] amounted to 21%; in test [8], 78%; in [9], 43%; in [10], 81%.
Regarding `O=C1NC(=O)/C(=C\c2ccc3nccnc3c2)S1`, the residual activity in [1] was 27%; in [2], 92%; in [3] it was 75%; in [4], 105%; in [5], 89%; in [6] it was 100%. Also, the residual activity in test [7] was 54%; in test [8], 102%; in test [9], 69%; in [10], 107%.
Turning to `O=C1NC(=O)c2c1c1c3ccccc3[nH]c1c1[nH]c3cc(Br)ccc3c21`, the residual activity worked out at 54% in [1]; 100% in test [2]; 98% in [3]; 96% in test [4]; 99% in [5]; 89% in test [6]. The residual activity in test [7] amounted to 71%; in test [8] it was 77%; in test [9], 100%; in test [10] it was 99%.
Regarding `O=C1c2ccccc2-[n+]2ccc3c([nH]c4ccccc43)c21`, the residual activity in [1] worked out at 53%; in [2], 81%; in [3], 78%; in test [4], 86%; in test [5], 92%; in test [6] it was 108%. Further, the residual activity in test [7] was 108%; in [8], 113%; in test [9] it was 97%; in test [10], 84%.
Take `Cc1cc2ncc(-c3ccccc3)nc2cc1C`: the residual activity in test [1] turned out to be 73%; in test [2], 100%; in test [3], 91%; in test [4] it was 99%; in [5], 101%; in test [6], 105%. Moreover, the residual activity in test [7] worked out at 109%; in test [8] it was 101%; in test [9], 99%.
Turning to `CCOc1cc2ncnc(Nc3cccc(Br)c3)c2cc1OCC`, the residual activity was 33% in test [1]; 89% in [2]; 81% in test [3]; 104% in [4]; 100% in [5]; 108% in [6]. Besides, the residual activity was determined as 108% in test [7], 97% in test [8], 82% in test [9] and 104% in test [10].
